This is an account of results in PubChem BioAssay (NCI).

Several values for one entry are separate records, joined by “and”; a condition that tells them apart may be missing. Equal values may be shown once. This is part of a sample that, as a whole, favours compounds with a hit. Of some 83,000 tested, about 20% had one in any assay.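 Note: values are percent growth. 100 is the growth of untreated cells, values between 100 and 0 indicate rising inhibition; between -100 and 0 indicates cell death.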 Unmarked numbers belong to inactive results. Activity calls are given as the source filed them. Rule for the calls: active = growth percent below 10; inactive = the rest.

Some test systems named below: SR leukemia; RPMI-8226 leukemia; OVCAR-8 ovarian; OVCAR-5 ovarian; OVCAR-4 ovarian; SK-OV-3 ovarian; IGROV1 ovarian; OVCAR-3 ovarian; HS 578T breast; NCI/ADR-RES ovarian; T-47D breast; BT-549 breast; MDA-MB-435 melanoma; SW-620 colon; MCF7 breast; HCT-116 colon; HCC-2998 colon; KM12 colon; MDA-MB-468 breast.
Common to all, as to assay: NCI-60 one-dose screen, 48 h (100 = growth as untreated, 0 = no growth, -100 = all killed)
Common to all, as to conditions: 10 µM

For `O=C(CNc1nc(-c2ccccc2)cs1)Nc1ccccc1`, the growth in the experiment with SR leukemia is 4.25% (active); with RPMI-8226 leukemia it was 8.69% (active); in the experiment on OVCAR-8 ovarian, 10%; in the experiment with OVCAR-5 ovarian, -67.4% (active); in the experiment on OVCAR-4 ovarian it was 35%; in the experiment on SK-OV-3 ovarian, 11.2%. Further, the growth in the experiment on IGROV1 ovarian was -7.7% (active); in the experiment with OVCAR-3 ovarian it was -12.1% (active); in the experiment on HS 578T breast, 14.3%; with NCI/ADR-RES ovarian, -22.8% (active); with T-47D breast it was -15.3% (active); in the experiment on BT-549 breast, -57.7% (active). The growth in the experiment with MDA-MB-435 melanoma is -3.84% (active); in the experiment with SW-620 colon it was -38.6% (active); with MCF7 breast it was -59.7% (active); in the experiment with HCT-116 colon it was 3.71% (active); in the experiment with HCC-2998 colon it was -94.9% (active); in the experiment with KM12 colon it was 2.41% (active). Further, in the experiment on MDA-MB-468 breast, the growth is -78% (active).
On to `O=C(NO)c1ccc(-c2nc3ccc4[nH]ncc4c3c3c2CCCC3)cc1`, for which the growth in the experiment on SR leukemia is -13.8% (active); in the experiment on RPMI-8226 leukemia, -9.23% (active); in the experiment on OVCAR-8 ovarian it was -16.7% (active); in the experiment on OVCAR-5 ovarian, -1.66% (active); with OVCAR-4 ovarian, -4.75% (active); with SK-OV-3 ovarian, 21.1%. Besides, the growth in the experiment on IGROV1 ovarian is -18.9% (active); with OVCAR-3 ovarian, -57% (active); in the experiment with HS 578T breast, -29.8% (active); in the experiment on NCI/ADR-RES ovarian it was -4.37% (active); in the experiment on T-47D breast, -8.47% (active); in the experiment on BT-549 breast, -50.2% (active). Moreover, the growth is -78.1% (active) in the experiment with MDA-MB-435 melanoma; 1.77% (active) in the experiment on SW-620 colon; -20.8% (active) in the experiment with MCF7 breast; 2.92% (active) in the experiment with HCT-116 colon; -67.4% (active) in the experiment with HCC-2998 colon.
`COc1ccc(-c2nc(-c3ccccc3)c(-c3ccccc3)n2-c2ccc(S(=O)(=O)Nc3ncccn3)cc2)cc1OC`: the growth is 68.9% with SR leukemia; 60.3% in the experiment on RPMI-8226 leukemia; 90.2% with OVCAR-8 ovarian; 82.8% with OVCAR-5 ovarian; 87% in the experiment with OVCAR-4 ovarian; 95% with SK-OV-3 ovarian. Moreover, the growth in the experiment with IGROV1 ovarian was 85.5%; with OVCAR-3 ovarian it was 90.1%; in the experiment with HS 578T breast it was 50.9%; with NCI/ADR-RES ovarian, 96.7%; with T-47D breast it was 43.1%; in the experiment on BT-549 breast it was 68.3%. In addition, the growth with MDA-MB-435 melanoma was 95.1%; in the experiment on SW-620 colon, 98.1%; in the experiment with MCF7 breast it was 71.2%; with HCT-116 colon, 67.4%; in the experiment with HCC-2998 colon, 82.8%; in the experiment with KM12 colon, 78.3%. Besides, the growth in the experiment on MDA-MB-468 breast was 67.8%.
Take `O=c1oc2ccccc2cc1-c1csc(N=Nc2c(O)[nH]c3ccc(Br)cc23)n1`: the growth in the experiment on SR leukemia is 97.1%; in the experiment on RPMI-8226 leukemia it was 99.7%; in the experiment with OVCAR-8 ovarian it was 79.1%; with OVCAR-5 ovarian, 98.9%; with OVCAR-4 ovarian it was 87.2%; in the experiment with SK-OV-3 ovarian it was 91.9%. Moreover, the growth with IGROV1 ovarian was 79.5%; in the experiment with OVCAR-3 ovarian, 89.7%; with HS 578T breast, 33.7%; with NCI/ADR-RES ovarian it was 76.2%; in the experiment on T-47D breast, 89.1%; in the experiment on BT-549 breast it was 62.9%. Moreover, the growth was 102% with MDA-MB-435 melanoma; 104% with SW-620 colon; 80.7% with MCF7 breast; 64.1% in the experiment on HCT-116 colon; 96.3% in the experiment on HCC-2998 colon; 99.9% in the experiment on KM12 colon. Moreover, in the experiment on MDA-MB-468 breast, the growth was 95.2% and 64.3%.
Regarding `CCOC(=O)c1sc(N/N=C(\C)c2ccc3c(c2)Nc2ccccc2S3)nc1C`, the growth in the experiment with SR leukemia was 18.8%; with RPMI-8226 leukemia, 20.1%; with OVCAR-8 ovarian, 38.7%; with OVCAR-5 ovarian it was 30.6%; in the experiment with OVCAR-4 ovarian, 44.1%; with SK-OV-3 ovarian, 68.5%. In addition, the growth was 39.6% in the experiment with IGROV1 ovarian; 46.1% with OVCAR-3 ovarian; 30.9% with HS 578T breast; 28.8% in the experiment on NCI/ADR-RES ovarian; 8.5% (active) with T-47D breast; 48.1% with BT-549 breast. Also, the growth is 34.5% with MDA-MB-435 melanoma; 20.3% in the experiment on SW-620 colon; -2.84% (active) in the experiment on MCF7 breast; 23.4% in the experiment on HCT-116 colon; 3.51% (active) with HCC-2998 colon; 7.04% (active) in the experiment on KM12 colon. Also, in the experiment with MDA-MB-468 breast, the growth is 8.47% (active).
Take `COc1ccc(C(=O)CSc2nnc(-c3c[nH]c4ccccc34)n2-c2ccccc2)cc1`: the growth with SR leukemia is 79.7%; in the experiment on RPMI-8226 leukemia it was 72.7%; with OVCAR-8 ovarian it was 15.5%; with OVCAR-5 ovarian, 77.4%; with OVCAR-4 ovarian, 0.569% (active); with SK-OV-3 ovarian, 66.3%. Also, the growth is 60.5% in the experiment on IGROV1 ovarian; 53.6% in the experiment with OVCAR-3 ovarian; 15.5% in the experiment with HS 578T breast; 16.3% with NCI/ADR-RES ovarian; 56.7% with T-47D breast; 24.7% in the experiment on BT-549 breast. In addition, the growth in the experiment on MDA-MB-435 melanoma was 69.1%; in the experiment with SW-620 colon, 86.3%; in the experiment with MCF7 breast, 45.6%; in the experiment on HCT-116 colon, 52.5%; in the experiment with HCC-2998 colon, 77.8%; in the experiment on KM12 colon, 88.1%. In addition, in the experiment on MDA-MB-468 breast, the growth was 59.8%.
For `O=C1CCC(N2Cc3c(NCc4ccc(-c5ccccc5)cc4)cccc3C2=O)C(=O)N1` (stereo not given), the growth was 72.5% in the experiment with SR leukemia; 68.5% in the experiment on RPMI-8226 leukemia; 34.9% with OVCAR-8 ovarian; 83.7% in the experiment on OVCAR-5 ovarian; 69.8% with OVCAR-4 ovarian; 103% with SK-OV-3 ovarian. The growth in the experiment with IGROV1 ovarian is 57.4%; in the experiment with OVCAR-3 ovarian it was 82.8%; in the experiment on HS 578T breast it was 51.7%; in the experiment on NCI/ADR-RES ovarian, 52.6%; in the experiment on T-47D breast, 41.5%; in the experiment with BT-549 breast, 23.4%. For the same compound, the growth with MDA-MB-435 melanoma was 93.2%; in the experiment with SW-620 colon, 51.3%; with MCF7 breast it was 76%; in the experiment with HCT-116 colon, 74.7%; with HCC-2998 colon it was 67.4%; in the experiment with KM12 colon, 75.3%. In the experiment with MDA-MB-468 breast, the growth is -12.6% (active).
As to `CC(=O)Nc1ccc(-c2cn(-c3cccc(C(=O)Nc4ccc(Cl)c(C(F)(F)F)c4)c3)nn2)cn1`, the growth is 16.1% with SR leukemia; 16.2% with RPMI-8226 leukemia; -32.7% (active) in the experiment with OVCAR-8 ovarian; -17.8% (active) in the experiment on OVCAR-5 ovarian; -74.9% (active) with OVCAR-4 ovarian; -3.46% (active) in the experiment on SK-OV-3 ovarian. Moreover, the growth with IGROV1 ovarian is -54% (active); in the experiment with OVCAR-3 ovarian, -75.9% (active); with HS 578T breast, -12% (active); with NCI/ADR-RES ovarian, 41.6%; in the experiment with T-47D breast, 16.3%; in the experiment with BT-549 breast, -52.7% (active). In addition, the growth with MDA-MB-435 melanoma is -70.6% (active); in the experiment on SW-620 colon, -75.5% (active); in the experiment with MCF7 breast it was -48.3% (active); in the experiment on HCT-116 colon, -53.9% (active); in the experiment on HCC-2998 colon, -36.1% (active); in the experiment with KM12 colon, -3.58% (active). The growth in the experiment with MDA-MB-468 breast is -68.5% (active).
